Bioassay records (PubChem BioAssay)
Compounds with a hit are over-represented: about 6.7% of the library has one in this group of screens.
Pf Dd2 growth – inhibitors of Plasmodium falciparum Dd2 growth | 2.3% of 94,000 active | AID 1159554 | activity change, % at 10 µM | P. falciparum Dd2 growth, SYBR Green, 72 h; active compounds read low; in the data active means activity change below about -80%; inconclusive means no clear call, values can overlap the other calls
T cruzi growth-1 – blocks T. cruzi growth in NIH3T3 culture. T. cruzi beta-gal in NIH3T3, GalScreen luminescence, 90 h. inhibition, % at 8.34 µM. 5.9% of 77,000 active;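 active means mean inhibition above about 93%, with at least 55% of replicates each passing it, limit read from the data, passing the limit was not always enough; inconclusive means only one of those two conditions holds; inactive means neither condition holds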
C diff growth – blocks growth of Clostridium difficile | Clostridium difficile clinical isolate growth, OD600, 24 h; active compounds read low | growth activity, negative = inhibition, % at 16 µg/mL (by protocol) | 0.25% of 86,000 active;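 active means mean growth activity at or below -80% and every replicate also at or below -80%; inconclusive means mean at or below -80% but some replicate above -80%; inactive means mean growth activity above -80%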;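 further: 0% = DMSO wells and -100% = levofloxacin 16 µg/mL wells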
T cruzi growth-2 – blocks T. cruzi growth in NIH3T3 host cells. AID 651739. T. cruzi beta-gal in NIH3T3, GalScreen luminescence, 90 h. 72% of 5,600 active. inhibition, % at 8.35 µM. shares compounds with T cruzi growth-1;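 active means mean replicate inhibition above about 95% and at least 55% of replicates individually reaching it, limit read from the data; inconclusive means only one of the two criteria is met; inactive means neither criterion is met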
T cruzi growth-3 – Trypanosoma cruzi proliferation inhibition; shares compounds with T cruzi growth-1; T. cruzi beta-gal in NIH3T3, GalScreen luminescence, 90 h; inhibition, % at 2.09 µM; 21% of 5,600 active; AID 651740;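 active means mean inhibition above about 95%, with at least 55% of replicates also reaching it, limit read from the data; inconclusive means meets just one of the two conditions; inactive means meets neither condition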;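 further: plate controls were neutral control median for no effect and positive control median for full effect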
3T3 cytotox – cytotoxicity in mouse NIH/3T3 fibroblasts | shares compounds with T cruzi growth-1 | NIH/3T3 viability, CellTiter-Glo ATP luminescence, 90 h | cytotoxicity (signal decrease), % at 8.35 µM | 14% of 5,600 active;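 active means mean signal decrease across replicates above about 35% based on untreated-well scatter, with enough replicates individually passing, limit read from the data; inconclusive means no rule stated though some were filed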;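 further: 0% = median of neutral control wells and 100% = median of positive control wells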
3T3 cytotox 2 – NIH/3T3 (mouse) viability loss. shares compounds with T cruzi growth-1. NIH/3T3 viability, CellTiter-Glo ATP luminescence, 90 h. inhibition, % at 24.9 µM. 56% of 5,600 active;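 active means mean loss of cell viability signal at or above a set limit, and enough replicates individually reaching it; inconclusive means meets only the mean limit or only the replicate share; inactive means meets neither condition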;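 further: 0% = median of neutral control wells and 100% = median of positive control wells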
* marks the source's active call; other numbers are inactive results; u = inconclusive; x = no result given.

SMILES | Pf Dd2 growth | T cruzi growth-1 | C diff growth | T cruzi growth-2 | T cruzi growth-3 | 3T3 cytotox | 3T3 cytotox 2
C[C@@H]1CN([C@H](C)CO)C(=O)Cc2cc(NS(=O)(=O)c3ccc(Cl)cc3)ccc2O[C@@H]1CN(C)Cc1ccc(Cl)c(Cl)c1 | 8 | 90 | 37 | x | x | x | x
CC(C)CC#Cc1ccc2c(c1)O[C@@H](CN(C)C(=O)Cc1ccccc1)[C@H](C)CN([C@@H](C)CO)S2(=O)=O | -73 | 129* | -8 | 97* | 103* | 13 | 104*
COc1ccc(NC(=O)Nc2ccc3c(c2)C(=O)N([C@@H](C)CO)C[C@@H](C)[C@@H](CN(C)C)OCCCC[C@H](C)O3)cc1 | -17 | 27 | -2 | x | x | x | x
OC[C@@H]1[C@H](c2ccc(-c3ccccc3)cc2)[C@@H]2CN(CCC(F)(F)F)CCCCN12 | -16 | 104* | 30 | 103* | 66 | 58* | 105*
O=C(C[C@H]1CC[C@H]2[C@@H](COC[C@@H](O)CN2C(=O)c2ccccc2)O1)Nc1ccccc1 | 29 | x | 0 | x | x | x | x
CN1C(=O)c2cc(NC(=O)c3cnccn3)ccc2OC[C@@H]2O[C@@H](CC(=O)N[C@@H]3CCN(Cc4ccccc4)C3)CC[C@H]21 | -18 | 101* | -2 | 101* | 48 | 0 | -8
CC(C)NC(=O)N1CCCCN2[C@H](CO)[C@@H](c3ccc(C#C[C@@H](C)O)cc3)[C@H]2C1 | 19 | 47 | 1 | x | x | x | x
O=C(c1ccccc1F)N1CC(=O)N2[C@@H](CO)[C@H](c3ccc(-c4ccc(F)cc4)cc3)[C@@H]2C1 | -1 | x | 2 | x | x | x | x
C[C@H](CO)N1C[C@H](C)[C@H](CN(C)Cc2ccc(C(F)(F)F)cc2)OCCCC[C@H](C)Oc2ccc(NC(=O)Nc3ccc4c(c3)OCO4)cc2C1=O | 22 | 79 | x | x | x | x | x
CCc1cnc(N2[C@H](C#N)[C@@H](c3ccc(-c4cccc(F)c4)cc3)[C@H]2CO)s1 | -7 | 109* | 15 | 110* | 81 | 27 | 37
COc1ccc(CNC(=O)C[C@H]2C=C[C@H](NC(=O)Nc3ccc4c(c3)OCO4)[C@H](CO)O2)cc1 | 9 | 8 | 12 | x | x | x | x
O=C(C[C@H]1CC[C@H]2[C@@H](COC[C@H](O)CN2S(=O)(=O)c2ccc(F)cc2)O1)N[C@H]1CCN(Cc2ccccc2)C1 | -25 | 100* | -4 | 70 | 53 | -11 | -21
CC(C)NC(=O)N(C)C[C@@H]1Oc2cc(-c3ccncc3)ccc2S(=O)(=O)N([C@@H](C)CO)C[C@@H]1C | -7 | 103* | 2 | 84 | 53 | 6 | 23
C[C@H](CO)N1C[C@H](C)[C@H](CN(C)C(=O)Nc2ccnc(N3CCOCC3)c2)OCc2ccccc2-c2c(n(C)c3ccccc23)C1=O | -56 | x | -14 | x | x | x | x
CO[C@H]1CN(C)C(=O)c2cc(NC(=O)C3CCC3)ccc2OC[C@H](C)N(Cc2cccnc2)C[C@@H]1C | 22 | 87 | x | x | x | x | x
CC(C)CC#Cc1ccc2c(c1)O[C@H](CN(C)Cc1ccccc1F)[C@@H](C)CN([C@H](C)CO)S2(=O)=O | -59 | 67 | x | x | x | x | x
COc1ccc(CN(C)C[C@@H]2OCCCC[C@@H](C)Oc3ccc(NC(=O)Cc4ccccc4)cc3C(=O)N([C@H](C)CO)C[C@H]2C)cc1 | -66 | 53 | 0 | x | x | x | x
N#Cc1ccc(-c2ccc([C@@H]3[C@@H](CO)N4CCCCN(C(=O)Nc5ccc(F)cc5)C[C@H]34)cc2)cc1 | -19 | 23 | 17 | x | x | x | x
C[C@@H]1CN([C@@H](C)CO)C(=O)c2cc(-c3ccc(C#N)cc3)cnc2O[C@H]1CN(C)C(=O)CC1CC1 | 2 | -19 | 2 | x | x | x | x
O=C(NC1Cc2ccccc2C1)[C@@H]1[C@@H](CO)[C@@H]2Cn3c(cccc3=O)[C@@H]2N1C(=O)C1CC1 | 9 | 61 | 0 | x | x | x | x
C[C@@H]1CN([C@@H](C)CO)C(=O)c2cc(NS(=O)(=O)c3ccc(Cl)cc3)ccc2O[C@@H](C)CCCCO[C@H]1CN(C)CC1CC1 | -74 | 106* | -4 | 107* | 82 | 16 | 15
COc1ccc(NC(=O)N(C)C[C@@H]2OCCCC[C@H](C)Oc3ccc(N(C)C)cc3C(=O)N([C@H](C)CO)C[C@@H]2C)cc1 | -1 | 41 | -1 | x | x | x | x
CN(C)C(=O)c1cccc(-c2cccc(-c3nc(C(=O)N4CCOCC4)cc4c3[C@@H](CCO)N([S@](=O)C(C)(C)C)C4)c2)c1 | -1 | 12 | x | x | x | x | x
O=C(c1cccc(F)c1)N1CCCCN2[C@H](CO)[C@@H](c3ccc(-c4ccccc4)cc3)[C@@H]2C1 | -20 | 106* | 5 | 106* | u | -7 | 59*
CCNC(=O)C[C@H]1CC[C@@H]2[C@H](COc3ccc(NC(=O)C4CCOCC4)cc3C(=O)N2C)O1 | 2 | 33 | -11 | x | x | x | x
SMILES | Pf Dd2 growth | T cruzi growth-1 | C diff growth | T cruzi growth-2 | T cruzi growth-3 | 3T3 cytotox | 3T3 cytotox 2
C[C@@H]1CCCCO[C@@H](CN(C)C(=O)Nc2ccc3c(c2)OCO3)[C@H](C)CN([C@@H](C)CO)C(=O)c2cc(NC(=O)Nc3ccc(F)cc3)ccc2O1 | 4 | 33 | 2 | x | x | x | x
COc1ccc2c3c(n(C)c2c1)[C@H](CO)N(C(=O)Nc1cccc(F)c1)CC31CCN(C)CC1 | 31 | x | x | x | x | x | x
C[C@H](CO)N1C[C@H](C)[C@H](CN(C)C(=O)C2CCOCC2)Oc2ncc(Br)cc2C1=O | 36 | 9 | 8 | x | x | x | x
O=C(C[C@H]1CC[C@H](NC(=O)Nc2cccc(F)c2)[C@@H](CO)O1)NCC1CCCCC1 | 9 | x | -4 | x | x | x | x
COc1ccccc1CNC(=O)C[C@@H]1CC[C@H]2[C@@H](COC[C@H](O)CN2Cc2ccc3c(c2)OCO3)O1 | -7 | 101* | 88 | 76 | 28 | 12 | 7
CCCC#Cc1ccc2c(c1)O[C@@H](CN(C)S(=O)(=O)c1cccc(F)c1)[C@@H](C)CN([C@H](C)CO)S2(=O)=O | -56 | 124* | 23 | 104* | 85 | 17 | 19
O=C(Nc1ccc(Cl)cc1)N[C@@H]1CC[C@H](CCn2cc(-c3ccccc3F)nn2)O[C@@H]1CO | -64 | 102* | -12 | 98* | 53 | 4 | u
CC(C)OC(=O)N(C)C[C@@H]1OCc2cn(nn2)CCCC(=O)N([C@H](C)CO)C[C@@H]1C | 30 | 0 | 0 | x | x | x | x
C[C@@H]1CN([C@@H](C)CO)C(=O)c2cc(NS(=O)(=O)c3ccc(Cl)cc3)ccc2O[C@H]1CN(C)S(=O)(=O)c1ccc(Cl)cc1 | -7 | 39 | -9 | x | x | x | x
O=C(C[C@@H]1CC[C@H](NC(=O)C2CCOCC2)[C@@H](CO)O1)NCc1ccncc1 | 32 | x | -1 | x | x | x | x
